The text below walks through data of PubChem BioAssay AID686971 (National Center for Advancing Translational Sciences (NCATS), 2013).

The whole screen tested about 360,000 compounds, of which about 7,500 (2.1%) were called active. Another 8% or so got no clear call; they are omitted. For the sample, actives were picked, then their nearest neighbours and some compounds at random. The source holds several records for some structures; these can differ, active in one and inactive in another. A number with no mark means an inactive call. Calls follow the shape of the dose curve; as a rule, active = well fitted cell-killing curve with a large enough effect; inconclusive = small, poorly fitted or top-dose-only effect, or effect the other way, or another doubt; inactive = no such curve, though single readings can be large or run the other way.
Potency is read from the fitted curve at half-maximal effect.

The test can be described thus: qHTS for induction of synthetic lethality in tumor cells producing 2HG: qHTS for the HT-1080-IDH1KD cell line. The conditions noted are these: HT-1080 IDH1 knockdown viability, ATP luminescence, 48 h; series mostly up to 46.1 µM; activity, negative = toxicity: at the top concentration. An excerpt:
Unbiased genomic sequencing for 22 glioma genomes found recurrent mutation of IDH1 on chromosome 2q33, a gene encoding the cytosolic isoform of IIDH1 associated with the tri-carboxylic acid cycle (TCA) that catalyzes the oxidative decarboxylation of isocitrate, yielding alpha-ketoglutarate and CO2 via NADP+ to NADPH conversion. Subsequent studies confirmed the recurrent IDH mutations in up to 70% of secondary gliomas and in 10% of AML cases. In addition, the somatic mutation of cancer-associated IDH1 is a point mutation resulting in various amino-acid substituents at Arginine132 (IDH1 R132), a key residue found in the enzyme's active site that when mutated, results in the loss-of-function in metabolizing isocitrate but confers a gain-of-function to produce the oncometabolite 2-hydroxyglutarate (2HG). This in effect defines IDH1 as an oncogene and provides an extraordinary opportunity to discover chemical probes against mutant IDH1 that may translate into much needed new therapies for glioma and AML patients.
This assay aims to perform a synthetic-lethal screen for chemical probes specific for 2HG-producing tumor cells using matched paired cell lines (1) HT-1080-NT fibrosarcoma cell line that overproduces 2HG and (2) HT-1080-IDH1KD cell line which has IDH1 expression knocked-down. Desirable compounds are toxic to the NT fibrosarcoma cell line but not to the IDH1KD cell line. The data in this AID corresponds to the results of the qHTS against the HT-1080 IDH1KD cell line.
[1] Dang L, Jin S, Su SM. IDH mutations in glioma and acute myeloid leukemia. Trends of Mol Med. 2010; 16(9): 387-97.
[2] Dang L et al. Cancer-associated IDH1 mutations produce 2-hydroxyglutarate. Nature. 2010; 465(7300):966.
Molecular Libraries Probe Production Centers Network [MLPCN]
NIH Chemical Genomics Center [NCGC]
Assay Submitter (PI): Lenny Dang Ph.D., Agios Pharmaceuticals
Suspensions of trypsinized HT-1080-IDH1KD cells were dispensed into white, tissue culture-treated, solid 1536-well plates at 5uL/well (750 cells/well final concentration) in RPMI medium supplemented with 5% FBS. Plates were incubated at 37 degrees C for 2 hours, after which 23 nL of compounds or DMSO were delivered to each well using a pin tool. Plates were then incubated at 37 degrees C for an additional 48 hours. CellTiter-Glo viability reagent (Promega) was dispensed into wells (2.5uL/well) and incubated at room temperature for 10 minutes. The plates were measured on a PerkinElmer ViewLux plate reader for luminescent signal (clear filter, 1 sec exp.). DMSO-treated control wells and media-only (no cells) control wells were used to normalize %Activity of identified toxic compounds; DMSO-treated wells corresponded to 0%Activity (100% viability), while media-only controls were used to normalize 100%Activity (0% viability). To minimize variability between cell lines, both HT-1080-NT and HT-1080-IDH1KD lines were dispensed and treated with identical compound series in single batches.
Concentration-response curves were fitted to the signals arising from the resulting luminescence. The concentration-effect curves were then classified based on curve quality (r2), response magnitude and degree of measured activity, and compounds were subsequently categorized based on their curve class.
Regarding `C[C@]12CC[C@H](O)C[C@H]1CC[C@@H]1C2CC[C@]2(C)[C@@H](C3=CC(=O)OC3)[C@@H](O)C[C@]12O` (stereo not given in full), the Potency was 3.66 µM (active). With `C[C@]12CCC3C(CC[C@H]4C[C@@H](O)CC[C@]34C)C1C[C@@H](O)[C@H]2O` (stereo not given in full), the “activity, negative = toxicity” value was 7.01% (inactive).

Take `c1ccc(C(CN2CCCCC2)c2ccccc2)cc1`: the “activity, negative = toxicity” value is 14.8% (inactive). Regarding `CCn1cc(CN2CCCC(C(=O)c3cccc(C(F)(F)F)c3)C2)cn1` (stereo not given), the “activity, negative = toxicity” value is 5.48% (inactive). Consider `CNC(=O)Nc1ccc(C(O)(C(=O)OC)C(F)(F)F)cc1` (stereo not given), for which the “activity, negative = toxicity” value was 3.8% (inactive). Consider `COC(=O)C1=C(c2ccc(OCc3ccccc3)cc2)C[C@@H]2CC[C@H]1N2C(=O)NCc1cccc(F)c1`, for which the “activity, negative = toxicity” value is -15% (inactive). For `COc1ccc(NC(=O)N2Cc3ccccc3-n3nncc3C2)cc1`, the “activity, negative = toxicity” value is 14% (inactive). Regarding `COc1cc(Cn2c(N)c(C(=O)NCc3ccco3)c3nc4ccccc4nc32)cc(OC)c1OC`, the Potency was 8.91 µM (active). As for `CC1CCCN1CCC(C(N)=O)(c1ccccc1)c1ccccc1` (stereo not given), the “activity, negative = toxicity” value is -8.22% (inactive). Regarding `O=C1NC(=O)N(Cc2ccco2)C(=O)/C1=C\c1ccc(-c2ccc(F)cc2)o1`, the Potency was 18.4 µM (active). Turning to `Cc1ncoc1C(=O)NCC1=C(c2cccc3ccccc23)C[C@@H]2CC[C@H]1N2Cc1ccco1`, the “activity, negative = toxicity” value is 3.31% (inactive). Take `COC(=O)C[C@H]1CC[C@H]2NC[C@@H](O)COC[C@@H]2O1`: the “activity, negative = toxicity” value was 22.5% (inactive).

As to `c1cc2c(cc1CCNC1CCCCCC1)OCO2`, the “activity, negative = toxicity” value is 5.41% (inactive). With `CN1C2C=C(N(C(=O)c3ccc(Cl)cc3)c3ccccc3)CC1CC2` (stereo not given), the activity, negative = toxicity is -4% [at 9.24 µM]. Consider `Cc1ccc(-c2nc3ccccc3c(=O)n2-c2ccc(Br)cn2)cc1`, for which the “activity, negative = toxicity” value was 22.6% (inactive). On the same count and under the same terms, the figure for `Cc1cc(-c2ccc(N)c(C)c2)ccc1N` is 12.8% (inactive); for `O=P(OC1=CCCCC1)(c1ccccc1)c1ccccc1` it is -14.1% (inactive). For `CCOC(=O)[C@]12Cc3cc(OC)ccc3[C@H]1N(C(C)C)C(=O)c1ccccc12`, the Potency was 16.4 µM (active).

`C=C(C)C1(CCCC)C(=O)NC(=S)NC1=O`: the “activity, negative = toxicity” value is 22.4% (inactive). In the case of `CC12CCC3C(CCC4CC(=O)CCC43C)C1CC(=NO)C2=O` (stereo not given), the “activity, negative = toxicity” value is -6.65% (inactive). As to `COc1ccc2c(c1O)-c1cccc3c1[C@@H](C2)N(C)CC3`, the “activity, negative = toxicity” value was -0.356% (inactive). On to `CN1CCN(Cc2ccc(OC(F)(F)F)cc2)CC1`, for which the “activity, negative = toxicity” value is 10.9% (inactive). On the same count and under the same terms, in the case of `COc1cccc(OC)c1C(=O)NC(=S)N1C[C@H]2C[C@H](C1)c1cccc(=O)n1C2` it was 6.67% (inactive). For the compound `Cc1ccc(-n2c(O)c(C=NCC3CCCO3)c(=O)[nH]c2=O)c(C)c1` (stereo not given), the “activity, negative = toxicity” value was 5.18% (inactive). As for `COc1ccc(C2C=C(C)Oc3c2c(=O)oc2ccccc32)cc1OC` (stereo not given), the “activity, negative = toxicity” value is -5.45% (inactive).

On to `COc1cc(C(=O)N2Cc3ccc(Br)cc3-n3nncc3C2)cc(OC)c1OC`, for which the “activity, negative = toxicity” value was 18.9% (inactive).

As for `CSCCC(c1nnnn1C(C)(C)C)N1CCC(n2c(=O)[nH]c3ccccc32)CC1` (stereo not given), the “activity, negative = toxicity” value is -23.7% (inactive). For `CCN1CC2C3CCC(C)(O3)C2C1` (stereo not given), the “activity, negative = toxicity” value is 13% (inactive).

In the case of `CC(=O)NCC1=C(c2ccc3ccccc3c2)C[C@@H]2CC[C@H]1N2Cc1ccco1`, the “activity, negative = toxicity” value was 0.901% (inactive). Regarding `COc1ccc2c3c1O[C@H]1C[C@@H](O)C=C[C@@]31CCN(C)C2`, the Potency was 5.8 µM (active). With `c1cc2c(c(NC3=NCCCS3)c1)CCCC2`, the “activity, negative = toxicity” value is -20.4% (inactive). For `CCOC(=O)c1cccc(C2=C(CNC(=O)c3ccncc3)[C@H]3CC[C@@H](C2)N3Cc2ccccc2)c1`, the “activity, negative = toxicity” value was -5.65% (inactive). As for `CC(=O)OC1C2(CC3N4C(=O)C5(CO)SSC4(CC31O)C(=O)N5C)OC(C)C(C)(C)C2=O` (stereo not given), the Potency is 0.58 µM (active).

Consider `C=CCN1C(=O)C2(C(C(=O)OCC)=C(N)Oc3c2c(=O)oc2ccccc32)c2ccccc21` (stereo not given), for which the “activity, negative = toxicity” value was 6.5% (inactive). With `COC(=O)C1=C(c2ccc(C(C)=O)cc2)C[C@@H]2CC[C@H]1N2C(=O)NCCNC(C)=O`, the “activity, negative = toxicity” value was 7.51% (inactive). `CCC(C)(O)C(=O)OC1C(=O)OC2CC3C(C)=CC(=O)C(O)C3(C)C3C4(O)OCC23C1C(C)C4O` (stereo not given): the Potency is 0.0411 µM (active). For `COC1C(O)C(C)OC(OC2CCC3(C=O)C(CCC4C3CCC3(C)C(C5=CC(=O)OC5)CCC43O)C2)C1O` (stereo not given), the Potency was 0.0184 µM (active).

Consider `CSc1nc2ccc(C)cc2c(=O)n1-c1cccnc1`, for which the “activity, negative = toxicity” value is 0.487% (inactive). On to `CC1C(=O)OC2CCN3CC=C(COC(=O)C(C)(O)C1(C)O)C23` (stereo not given), for which the “activity, negative = toxicity” value was 6.77% (inactive).

Take `C[C@]12CCC3C(CC[C@H]4[C@H](O)[C@H](O)CC[C@]34C)C1CC[C@@H]2O` (stereo not given in full): the “activity, negative = toxicity” value is 7.82% (inactive).

Turning to `O=c1c2ccccc2nc(CBr)n1-c1ccc(Cl)cc1`, the “activity, negative = toxicity” value was -6.41% (inactive). Consider `Cc1cc(C)cc(NC(=S)NC2CC3CCCC(C2)N3Cc2cccs2)c1` (stereo not given), for which the Potency was 12.6 µM (active). For the compound `CCC1(CC(C)c2ccccc2)C(=O)NC(=O)NC1=O` (stereo not given), the “activity, negative = toxicity” value was 5% (inactive). For `O=[N+]([O-])c1ccc(Cl)c(Cl)c1`, the “activity, negative = toxicity” value was 24.3% (inactive). With `CCC(=O)OC(Cc1ccccc1)(c1ccccc1)C(C)CN(C)C` (stereo not given), the “activity, negative = toxicity” value was -11.7% (inactive).

Regarding `CCCCCCCCCCCCn1ccc(=N)cc1`, the Potency was 1.84 µM (active). In the case of `Cc1nc2nc(C)c(CCC(=O)N3CCC4(CC3)OCCO4)c(C)n2n1`, the “activity, negative = toxicity” value was 15.2% (inactive).

With `Cc1cc(C)c2c(c1)NP(=S)(c1ccccc1)N2` (stereo not given), the “activity, negative = toxicity” value was -13.9% (inactive). For `Cc1ccc(OC(=O)N(C)C[C@@H]2OCc3cnnn3CCCC(=O)N([C@H](C)CO)C[C@@H]2C)cc1`, the “activity, negative = toxicity” value is 0.516% (inactive).

Consider `CCOc1ccc(-c2cc(C)[n+](CCN(CC)CC)c(-c3ccc(OCC)cc3)c2)cc1`, for which the Potency was 5.17 µM (active). As to `C[C@]12CCC3C(CC[C@H]4[C@H](O)[C@H](O)CC[C@]34C)C1CCC2=O` (stereo not given in full), the “activity, negative = toxicity” value was 1.29% (inactive).

As to `CC=C(C)C(=O)OC1CCN2CC=C(COC(=O)C(O)(C(C)OC)C(C)(C)O)C12` (stereo not given), the “activity, negative = toxicity” value was 1.21% (inactive). Same read-out and setting: in the case of `COc1ccc(N2C(=O)/C(=C/c3ccco3)C(=O)NC2=S)cc1` it was 1.76% (inactive). Turning to `CC(C)CN1Cc2cc(N3CCCCC3)ccc2-n2nncc2C1`, the “activity, negative = toxicity” value was 0.618% (inactive). For the compound `Cc1ccc(C2CN(C)CC2C(=O)c2ccc(F)cc2)cc1` (stereo not given), the “activity, negative = toxicity” value was -14.3% (inactive).
